Here are results for 25 compounds from PubChem BioAssay AID651636 (Sanford-Burnham Center for Chemical Genomics, 2012).

Screen size: about 360,000 compounds; about 3,000 (0.83%) were called active. No stated cut-off is given here; in the data, active means inhibition above about 38%; inactive means the rest. What follows is part of a selection rich in actives, with near analogues and random picks from the rest.

In this assay the target is G-protein coupled receptor 183 (Homo sapiens) (UniProt P32249). As to the kind of experiment: EBI2 receptor antagonists, beta-arrestin recruitment, primary screen, cell-based, luminescence, 7a,25-OHC stimulation, uHTS (AID 651636).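 Further: enzyme fragment complementation signal reports receptor beta-arrestin coupling in cells; 0% = agonist plus DMSO wells and 100% = wells without agonist.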 The note with it: 7a,25-OHC stimulated, at 5 µM, hits give high values.
Chain of G-protein coupled receptor 183 (Homo sapiens) (P32249 whole entry, looked up, the tested form may be a part): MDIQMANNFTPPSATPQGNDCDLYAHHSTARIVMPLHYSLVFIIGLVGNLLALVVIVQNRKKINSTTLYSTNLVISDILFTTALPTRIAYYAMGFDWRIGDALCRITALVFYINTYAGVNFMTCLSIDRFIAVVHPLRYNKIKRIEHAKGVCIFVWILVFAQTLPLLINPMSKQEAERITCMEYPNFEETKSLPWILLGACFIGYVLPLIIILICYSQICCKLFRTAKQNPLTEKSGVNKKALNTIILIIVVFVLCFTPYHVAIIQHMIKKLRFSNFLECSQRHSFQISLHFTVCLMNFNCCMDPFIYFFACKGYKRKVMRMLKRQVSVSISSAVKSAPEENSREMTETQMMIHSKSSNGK
As to `CC(=O)OC1C2(CC3N4C(=O)C5(CO)SSC4(CC31O)C(=O)N5C)OC(C)C(C)(C)C2=O` (stereo not given), the inhibition is 94.4% (active).

For the compound `O=C(Cc1ccccc1[N+](=O)[O-])N1CCN(Cc2ccc3c(c2)OCO3)CC1`, the inhibition was 5.95% (inactive).

Regarding `CN(c1ccccc1)c1ccc([N+](=O)[O-])c2nonc12`, the inhibition is 1.86% (inactive).

As to `COC(=O)C1=C(c2ccccc2OCc2ccccc2)C[C@@H]2CC[C@H]1N2C(=O)NCc1ccc(OC)cc1`, the inhibition is 26.2% (inactive).

With `O=C(CN1CCCCC1)Nc1ccc(Br)cc1C(=O)c1ccccc1Cl`, the inhibition was -11.6% (inactive).

With `CC(=O)Nc1ccccc1C(=O)OCC(=O)c1cccc2ccccc12`, the inhibition is 12.7% (inactive).

Regarding `CN(C)c1nc(N(C)C)nc(N(C#N)CCCl)n1`, the inhibition was 2.53% (inactive).

For the compound `Cc1cc(C)c2c(c1)NP(=S)(c1ccccc1)N2` (stereo not given), the inhibition was 11.1% (inactive).

In the case of `COC(=O)C1=C(c2ccc(F)cc2OCc2ccccc2)C[C@@H]2CC[C@H]1N2C(=O)NCc1ccc(OC)c(OC)c1`, the inhibition is 9.54% (inactive).

Regarding `CC[N+](CC)(CC)CCCCCCCCCC[N+](CC)(CC)CC`, the inhibition is 2.47% (inactive).

Consider `O=C(COc1ccc2ccccc2c1)N1CCN(Cc2ccncc2)CC1`, for which the inhibition is 66.2% (active).

On to `COC(=O)C1=C(c2ccc(OCc3ccccc3)cc2)C[C@@H]2CC[C@H]1N2C(=O)NCc1ccc(Cl)cc1`, for which the inhibition was 22.1% (inactive).

Turning to `CC(C)(C)[C@]1(O)C[C@@H]2OC(=O)C[C@@]23C(=O)O[C@@H]2OC(=O)[C@H](O)[C@]213`, the inhibition was -2.99% (inactive).

For `CCc1ccc(OCC(=O)N2CCN(CC(=O)Nc3ccccc3Cl)CC2)cc1`, the inhibition was 73.1% (active).

Regarding `CCOP(=S)(OCC)C(O)CCCCCn1c(=O)c(F)cn(C2CCCO2)c1=O` (stereo not given), the inhibition was -1.97% (inactive).

With `CCC(=O)c1ccc(OCC(=O)N2CCN(CC(=O)Nc3ccc(C)cc3)CC2)cc1`, the inhibition is 6.66% (inactive).

`CC(C)c1ccc(OCC(=O)N2CCCN(C)CC2)cc1`: the inhibition is 2.02% (inactive).

In the case of `O=C(CCC(=O)N1C[C@H]2C[C@@H](C1)c1cccc(=O)n1C2)NCc1ccccc1C(F)(F)F`, the inhibition is -0.966% (inactive).

For `CC(c1ccccc1)(c1ccccc1)c1ccncc1`, the inhibition was 11.4% (inactive).

As to `O=C1NC(=O)N(CCc2ccc(F)cc2)C(=O)/C1=C/C=C/c1ccccc1`, the inhibition is 58.5% (active).

Turning to `COc1cccc(C(=O)N2C[C@H]3C[C@@H](C2)c2cccc(=O)n2C3)c1`, the inhibition is -6.08% (inactive).

With `COc1ccc(NC(=O)c2cn(CCC#N)nc2-c2ccc([N+](=O)[O-])cc2)cc1`, the inhibition was -6.27% (inactive).

`C[C@H]1CN([C@@H](C)CO)C(=O)CCCn2nncc2CO[C@H]1CN(C)C(=O)Oc1cccc2ccccc12`: the inhibition is -6.15% (inactive).

For `COC(=O)C1=C(c2ccc(OCc3ccccc3)cc2)C[C@@H]2CC[C@H]1N2C(=O)NCc1cccc(F)c1`, the inhibition is 64.5% (active).

As to `COC(=O)C1=C(c2cccc(OCc3ccccc3)c2)C[C@@H]2CC[C@H]1N2C(=O)NCc1ccc(Br)cc1`, the inhibition was 19% (inactive).
